A word on the inhibition: it is the change of the read-out against control, counted positive when it falls.

The campaign covered roughly 77,000 compounds. About 4,600 (6%) were called active. Roughly 1% stayed inconclusive and do not appear here. For the sample, actives were picked, then their nearest neighbours and some compounds at random. Unmarked numbers belong to inactive results.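 How the source made its calls: active means mean inhibition above about 93%, with at least 55% of replicates each passing it (limit read from the data, passing the limit was not always enough); inconclusive means only one of those two conditions holds; inactive means neither condition holds.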

A short description of this test: T. cruzi intracellular proliferation inhibitors, primary screen, cell-based, beta-gal Tulahuen parasites, NIH3T3 host, luminescence (AID 624255). The settings on record: T. cruzi beta-gal in NIH3T3, GalScreen luminescence, 90 h; at 8.34 µM; active compounds read high.
With `C[C@H]1CN([C@@H](C)CO)C(=O)c2cccc(NS(=O)(=O)c3cn(C)cn3)c2O[C@@H]1CN(C)CC1CCCCC1`, the inhibition is 96.2% (active).
As to `COc1cccc(C#Cc2cnc3c(c2)C(=O)N([C@@H](C)CO)C[C@H](C)[C@@H](CN(C)C(=O)C2CCC2)O3)c1`, the inhibition was 84.3%.
As for `C[C@@H]1CN([C@H](C)CO)S(=O)(=O)c2ccc(C#CC3CCCC3)cc2O[C@@H]1CN(C)C(=O)Cc1ccncc1`, the inhibition is 117% (active).
With `C[C@@H]1CCCCO[C@@H](CN(C)C(=O)Nc2ccc(C(F)(F)F)cc2)[C@H](C)CN([C@H](C)CO)C(=O)c2cc(NC(=O)C3CCCCC3)ccc2O1`, the inhibition was 82.6%.
On to `O=S(=O)(c1ccc(F)cc1)N1CCCCN2[C@H](C1)[C@H](c1ccc(C3=CCCCC3)cc1)[C@@H]2CO`, for which the inhibition was 99.1% (active).
Under `C[C@@H]1CN([C@@H](C)CO)C(=O)c2cc(C#CCN(C)C)cnc2O[C@H]1CN(C)S(=O)(=O)c1cn(C)cn1` stands -8.13%.
Next, `C[C@@H]1CN([C@H](C)CO)C(=O)c2cc(C#CC3CCCC3)cnc2O[C@H]1CN(C)C(=O)C1CC1`: 32.3%; `CO[C@H]1CN(C)C(=O)c2ccc(NS(C)(=O)=O)cc2OC[C@H](C)N(C(=O)C2CCC2)C[C@H]1C`: 11%.
In the case of `COc1cccc(S(=O)(=O)Nc2ccc3c(c2)[C@H]2C[C@H](CC(=O)NCc4ccc(Cl)cc4)O[C@H](CO)[C@H]2O3)c1`, the inhibition was 159% (active).
With `O=C(Nc1ccccc1)N[C@H]1CC[C@H](CCNC(=O)c2ccccc2F)O[C@H]1CO`, the inhibition was 22.8%.
`CCCNC(=O)[C@@H]1[C@@H](CO)[C@@H]2Cn3c(cccc3=O)[C@H]1N2C(=O)C1CC1`: the inhibition is 38.4%.
Next, `O=C(C[C@H]1CC[C@H]2[C@@H](COC[C@@H](O)CN2S(=O)(=O)c2cccc(Cl)c2)O1)NC1CCCC1`: -59.2%.
As to `COc1cccc(-c2ccc3c(c2)[C@H]2[C@H](CCN2C(=O)c2ccc(F)cc2)[C@@H](CO)N3)c1`, the inhibition is 32.4%.
As for `Cc1noc(C)c1NC(=O)Nc1ccc2c(c1)C(=O)N([C@H](C)CO)C[C@H](C)[C@@H](CN(C)S(C)(=O)=O)OCCCC[C@H](C)O2`, the inhibition was 11.5%.
Next, `C[C@@H]1CN([C@H](C)CO)C(=O)c2cccc(NC(=O)c3cnccn3)c2O[C@@H]1CN(C)Cc1ccc(C(=O)Nc2ccccc2N)cc1`: 109% (active); `CC=Cc1ccc2n(c1=O)C[C@H]1[C@H](CO)[C@@H](C(=O)NC3CCCC3)N(Cc3ccncc3)[C@@H]21` (mixture of isomers): -33.3%; `CCC(=O)Nc1ccc2c(c1)C(=O)N(C)[C@@H]1CC[C@H](CC(=O)NCCc3ccncc3)O[C@@H]1CO2`: 64.6%.
Take `COc1ccc(NC(=O)N(C)C[C@@H]2OCCCC[C@@H](C)Oc3ccc(NC(=O)C4CCCCC4)cc3C(=O)N([C@@H](C)CO)C[C@@H]2C)cc1`: the inhibition was 36.5%.
On to `CCNC(=O)C[C@@H]1CC[C@H]2[C@@H](COc3ccc(NC(=O)NC(C)C)cc3C(=O)N2C)O1`, for which the inhibition is 39.8%.
Next, `Cc1ccccc1-c1ccc2c(c1)O[C@H](CN(C)C)[C@H](C)CN([C@@H](C)CO)S2(=O)=O`: 15.2%; `CC(C)C#Cc1ccc([C@H]2[C@@H](CO)N3CCCCN(C(=O)Nc4ccccc4)C[C@H]23)cc1`: 49.6%.
Regarding `C[C@@H]1CN([C@@H](C)CO)C(=O)c2cc(NC(=O)C3CCCCC3)ccc2O[C@@H](C)CCCCO[C@@H]1CN(C)Cc1ccc(C(=O)O)cc1`, the inhibition is 15.2%.
Under `CCCNC(=O)C[C@@H]1C[C@H]2c3cc(NC(=O)Nc4ccccc4F)ccc3O[C@H]2[C@H](CO)O1` stands 10.8%; under `C[C@H](O)C#Cc1ccc2c(c1)O[C@H](CN(C)C(=O)C1CCCCC1)[C@@H](C)CN([C@H](C)CO)S2(=O)=O`, 60.6%.
Regarding `CCC(=O)Nc1ccc2c(c1)C(=O)N(C)[C@H]1CC[C@H](CC(=O)NC3Cc4ccccc4C3)O[C@H]1CO2`, the inhibition is 37.2%.
Next, `C[C@@H]1CN([C@@H](C)CO)C(=O)c2cc(NS(=O)(=O)c3cn(C)cn3)ccc2O[C@@H](C)CCCCO[C@H]1CN(C)S(=O)(=O)c1cn(C)cn1`: -14.8%; `C[C@@H]1CN([C@H](C)CO)S(=O)(=O)c2ccc(C#CC3CCCC3)cc2O[C@@H]1CN(C)Cc1cccnc1`: 118% (active).
Take `CCC(=O)N1C[C@H](C)[C@H](OC)CN(C)C(=O)c2ccc(NC(=O)Nc3ccccc3)cc2OC[C@H]1C`: the inhibition is -75.2%.
Consider `O=C(CN1CCOCC1)N1CCCCN2[C@H](CO)[C@H](c3ccc(-c4ccccc4)cc3)[C@@H]2C1`, for which the inhibition is 102% (active).
Regarding `COCC(=O)Nc1ccc2c(c1)OC[C@@H](C)N(Cc1cocn1)C[C@@H](C)[C@@H](OC)CN(C)C2=O`, the inhibition is -2.18%.
Consider `OC[C@@H]1[C@@H](c2ccc(C#CC3(O)CCCC3)cc2)[C@@H]2CN(Cc3cncnc3)CCCCN12`, for which the inhibition is 18.1%.
Regarding `CNC(=O)C[C@@H]1CC[C@@H]2[C@H](COc3ccc(NC(=O)Nc4ccccc4)cc3C(=O)N2C)O1`, the inhibition was 7.48%.
Turning to `CCC(=O)N1C[C@H](C)[C@H](OC)CN(C)C(=O)c2ccc(NC(=O)Nc3cccc(F)c3)cc2OC[C@@H]1C`, the inhibition is 24.9%.
Take `CCC(=O)N1CC[C@H]2[C@@H]1c1cc(-c3ccc(C#N)cc3)ccc1N(C)[C@H]2CO`: the inhibition is 58.1%.
With `C[C@@H]1CCCCO[C@@H](CN(C)C(=O)Nc2cccc3ccccc23)[C@@H](C)CN([C@H](C)CO)C(=O)c2cc(NS(C)(=O)=O)ccc2O1`, the inhibition is -3.68%.
Under `CC(=O)N1CCCCN2[C@H](C1)[C@@H](c1ccc(-c3ccc(F)cc3)cc1)[C@@H]2CO` stands 71%; under `CO[C@@H]1CN(C)C(=O)c2ccc(NC(=O)Nc3cc(Cl)cc(Cl)c3)cc2OC[C@H](C)NC[C@H]1C`, -5.93%.
For the compound `C[C@H]1CN([C@@H](C)CO)S(=O)(=O)c2ccc(C3=CCCCC3)cc2O[C@@H]1CN(C)Cc1ccccc1`, the inhibition was 117% (active).
Consider `CN1c2ccc(-c3ccccc3F)cc2[C@H]2[C@H](CCN2C(=O)Cc2ccccn2)[C@H]1CO`, for which the inhibition is 81%.
Under `CN(C)C(=O)[C@@H]1[C@@H](CO)[C@@H]2Cn3c(ccc(-c4ccccc4F)c3=O)[C@@H]2N1C(=O)C1CC1` stands 30.9%; under `CCCC#Cc1ccc([C@H]2[C@H](CO)N3CCCCN(S(=O)(=O)CC)C[C@@H]23)cc1`, 47.8%.
Consider `COc1ccccc1-c1cn(CC[C@H]2CC[C@H](NC(=O)C3CCOCC3)[C@@H](CO)O2)nn1`, for which the inhibition was 7.67%.
As for `C[C@H]1CN([C@@H](C)CO)S(=O)(=O)c2ccc(C#Cc3ccccc3)cc2O[C@H]1CN(C)S(=O)(=O)c1cn(C)cn1`, the inhibition is 27.9%.
`O=C(Nc1ccccc1)N1C[C@H]2[C@@H](c3ccccc31)[C@@H](CO)N2Cc1cocn1`: the inhibition is 65%.
Turning to `COCC(=O)Nc1ccc2c(c1)C(=O)N(C)C[C@H](OC)[C@@H](C)CN(C(=O)c1cnccn1)[C@H](C)CO2`, the inhibition is 7.73%.
Next, `CCC(=O)Nc1ccc2c(c1)C(=O)N(C)[C@@H]1CC[C@@H](CC(=O)NCc3ccccc3Cl)O[C@H]1CO2`: 5.11%; `COC(=O)C[C@@H]1CC[C@H]2[C@H](COc3ccc(NC(=O)c4cccs4)cc3C(=O)N2C)O1`: 2.22%; `C[C@H](CO)N1C[C@H](C)[C@H](CN(C)C(=O)Nc2ccc3c(c2)OCO3)Oc2ncc(C#Cc3cccc(F)c3)cc2C1=O`: 100% (active).
`COc1ccc(S(=O)(=O)N[C@@H]2CC[C@H](CC(=O)N3CCc4ccccc4C3)O[C@H]2CO)cc1`: the inhibition is 16.5%.
Consider `O=C(Nc1cc(Cl)cc(Cl)c1)N[C@H]1CC[C@@H](CCNS(=O)(=O)c2cccc(F)c2)O[C@H]1CO`, for which the inhibition is 117% (active).
For the compound `CO[C@@H]1CC[C@@H]2CCOc3ccc(C#N)cc3C(=O)N(C)C[C@@H](OC)[C@@H](C)C(=O)N(C)C[C@H]1O2`, the inhibition is 26.1%.
As for `Cc1noc(C)c1NC(=O)N(C)C[C@H]1OCCCC[C@H](C)Oc2ccc(NC(=O)Nc3ccc4c(c3)OCO4)cc2C(=O)N([C@H](C)CO)C[C@@H]1C`, the inhibition is 17.1%.
`COc1ccc(CN(C)C[C@@H]2OCCCC[C@@H](C)Oc3ccc(NC(=O)Nc4ccc(OC)cc4)cc3C(=O)N([C@@H](C)CO)C[C@@H]2C)cc1`: the inhibition was 24.8%.
Turning to `C[C@H](CO)N1C[C@H](C)[C@H](CN(C)S(C)(=O)=O)Oc2ncc(C3=CCCCC3)cc2C1=O`, the inhibition was 47.7%.
As to `Cc1noc(C)c1S(=O)(=O)Nc1ccc2c(c1)C(=O)N([C@@H](C)CO)C[C@H](C)[C@@H](CN(C)C(=O)Nc1cccc3ccccc13)OCCCC[C@H](C)O2`, the inhibition was 104% (active).
Take `C[C@@H]1CCCCO[C@H](CN(C)S(=O)(=O)c2ccc(Cl)cc2)[C@H](C)CN([C@@H](C)CO)C(=O)c2cc(NS(=O)(=O)c3cccs3)ccc2O1`: the inhibition was 110% (active).
As for `COc1ccc(CN(C)C[C@@H]2Oc3ccc(NC(=O)Nc4cccc5ccccc45)cc3C(=O)N([C@H](C)CO)C[C@H]2C)cc1`, the inhibition was 74.4%.

Values taken from PubChem BioAssay AID624255 (Broad Institute, 2012).
